Source: PubChem BioAssay (NCI)
The panel holds about 83,000 compounds, 20% with a hit somewhere; the sample as a whole holds those more often.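 Negative percent growth values reflect cell death: -40 means 40% of the cells present at the start died, and -100 means all died.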 Calls of active or inactive are those of the source. How the source made its calls: active means growth percent below 10; inactive means the rest.

Tests used:
Test in all cases: NCI-60 one-dose screen, 48 h (100 = growth as untreated, 0 = no growth, -100 = all killed)
DU-145 prostate = settings: 10 µM
K-562 leukemia = settings: 10 µM
MALME-3M melanoma = settings: 10 µM
MDA-MB-231 breast = settings: 10 µM
RXF 393 renal = settings: 10 µM
SF-268 CNS = settings: 10 µM
SF-295 CNS = settings: 10 µM
SF-539 CNS = settings: 10 µM
UACC-257 melanoma = settings: 10 µM
M14 melanoma = settings: 10 µM
HCT-15 colon = settings: 10 µM
SNB-75 CNS = settings: 10 µM
SNB-19 CNS = settings: 10 µM
U251 CNS = settings: 10 µM
PC-3 prostate = settings: 10 µM
SK-MEL-5 melanoma = settings: 10 µM
UACC-62 melanoma = settings: 10 µM unless noted
LOX IMVI melanoma = settings: 10 µM
SK-MEL-28 melanoma = settings: 10 µM
HT29 colon = settings: 10 µM

Measured: growth

N=c1c(C(=O)OCc2ccccc2)ncc(CCl)n1O
inactive: DU-145 prostate 102% | K-562 leukemia 109% | MALME-3M melanoma 113% | MDA-MB-231 breast 95.8% | RXF 393 renal 94.9% | SF-268 CNS 94.9% | SF-295 CNS 124% | SF-539 CNS 104% | UACC-257 melanoma 81.8% | M14 melanoma 94.1% | HCT-15 colon 99.7% | SNB-75 CNS 83.6% | SNB-19 CNS 95.6% | U251 CNS 71.4% | PC-3 prostate 95.9% | SK-MEL-5 melanoma 96.9% | UACC-62 melanoma 91.1% | LOX IMVI melanoma 42.2% | SK-MEL-28 melanoma 98.1%

O=c1c2ccccc2c(Br)c(Br)c2ccccc12
active: M14 melanoma 5.89% | LOX IMVI melanoma 3.1%
inactive: DU-145 prostate 114% | K-562 leukemia 52.6% | MALME-3M melanoma 94.7% | MDA-MB-231 breast 115% | RXF 393 renal 48% | SF-268 CNS 110% | SF-295 CNS 99.4% | SF-539 CNS 98.6% | UACC-257 melanoma 66.2% | HCT-15 colon 98% | SNB-75 CNS 119% | SNB-19 CNS 101% | U251 CNS 91% | PC-3 prostate 95.7% | SK-MEL-5 melanoma 109% | UACC-62 melanoma 95.6% | SK-MEL-28 melanoma 106%

CCN(CC)CCNc1ccc(CO)c2sc3ccccc3c(=O)c12
inactive: DU-145 prostate 39.3% | K-562 leukemia 63.4% | MALME-3M melanoma 39.8% | MDA-MB-231 breast 50.1% | RXF 393 renal 36.6% | SF-268 CNS 40.5% | SF-295 CNS 44.9% | SF-539 CNS 50% | UACC-257 melanoma 11.6% | M14 melanoma 57.5% | HCT-15 colon 27.2% | HT29 colon 18.1% | SNB-19 CNS 43.2% | U251 CNS 32.4% | PC-3 prostate 46.1% | UACC-62 melanoma 30.6% | LOX IMVI melanoma 28%

CC(C)=NNc1ccc([N+](=O)[O-])cc1[N+](=O)[O-]
inactive: DU-145 prostate 89.8% | K-562 leukemia 60.2% | MALME-3M melanoma 159% | MDA-MB-231 breast 82.4% | RXF 393 renal 109% | SF-268 CNS 85.1% | SF-295 CNS 69.8% | SF-539 CNS 95.6% | UACC-257 melanoma 101% | M14 melanoma 74.3% | HCT-15 colon 62.3% | HT29 colon 91.8% | SNB-19 CNS 98.3% | U251 CNS 92.9% | PC-3 prostate 87.3% | SK-MEL-5 melanoma 102% | UACC-62 melanoma 65.1% | SK-MEL-28 melanoma 111%

CC1CCCC(CC(N)=O)CC1 (configuration not stated)
inactive: DU-145 prostate 117% | K-562 leukemia 94.3% | MALME-3M melanoma 107% | MDA-MB-231 breast 103% | RXF 393 renal 117% | SF-268 CNS 104% | SF-295 CNS 89.4% | SF-539 CNS 98.4% | UACC-257 melanoma 104% | M14 melanoma 108% | HCT-15 colon 107% | HT29 colon 85% | SNB-19 CNS 110% | U251 CNS 99.7% | PC-3 prostate 78.8% | SK-MEL-5 melanoma 103% | UACC-62 melanoma 104% | LOX IMVI melanoma 101% | SK-MEL-28 melanoma 119%

COC(=O)/C=C\C(=O)OC
inactive: DU-145 prostate 120% | K-562 leukemia 107% | MALME-3M melanoma 139% | MDA-MB-231 breast 104% | RXF 393 renal 110% | SF-268 CNS 113% | SF-295 CNS 114% | SF-539 CNS 103% | UACC-257 melanoma 106% | M14 melanoma 107% | HCT-15 colon 107% | HT29 colon 103% | SNB-19 CNS 109% | U251 CNS 105% | PC-3 prostate 93.1% | SK-MEL-5 melanoma 106% | UACC-62 melanoma 101% | SK-MEL-28 melanoma 112%

COc1ccc(C2(O)CCCCC2)cc1
inactive: DU-145 prostate 112% | K-562 leukemia 111% | MALME-3M melanoma 105% | MDA-MB-231 breast 97% | RXF 393 renal 103% | SF-268 CNS 105% | SF-295 CNS 105% | SF-539 CNS 109% | UACC-257 melanoma 99.1% | M14 melanoma 101% | HCT-15 colon 112% | HT29 colon 106% | SNB-19 CNS 102% | U251 CNS 100% | PC-3 prostate 89.7% | SK-MEL-5 melanoma 98.6% | UACC-62 melanoma 94.7% | LOX IMVI melanoma 96.1% | SK-MEL-28 melanoma 120%

CCN(CC)c1ccc2nc3ccc(=[N+](CC)CC)cc-3oc2c1
active: MALME-3M melanoma -48.6% | MDA-MB-231 breast -12.1% | SF-295 CNS 1.09% | UACC-257 melanoma -55.8% | M14 melanoma -34.1% | SNB-75 CNS 1.61% | SNB-19 CNS -1.56% | U251 CNS -13.9% | PC-3 prostate 4.1% | SK-MEL-5 melanoma -53.4% | UACC-62 melanoma -39.1% | LOX IMVI melanoma -22.7% | SK-MEL-28 melanoma 2.45%
inactive: DU-145 prostate 37.6% | K-562 leukemia 21% | RXF 393 renal 53.1% | SF-268 CNS 13.9% | SF-539 CNS 21.2% | HCT-15 colon 35.5%

CCOC(=O)c1[nH]c(C)c(C(=O)O)c1C
inactive: DU-145 prostate 114% | K-562 leukemia 102% | MALME-3M melanoma 122% | MDA-MB-231 breast 107% | RXF 393 renal 115% | SF-268 CNS 105% | SF-295 CNS 122% | SF-539 CNS 105% | UACC-257 melanoma 111% | M14 melanoma 124% | HCT-15 colon 109% | HT29 colon 105% | SNB-19 CNS 109% | U251 CNS 107% | PC-3 prostate 88.9% | UACC-62 melanoma 107% | LOX IMVI melanoma 106%

CC(=O)c1ccc(C)c(N)c1
inactive: DU-145 prostate 110% | K-562 leukemia 102% | MALME-3M melanoma 107% | MDA-MB-231 breast 115% | RXF 393 renal 111% | SF-268 CNS 100% | SF-295 CNS 101% | SF-539 CNS 101% | UACC-257 melanoma 102% | M14 melanoma 92.5% | HCT-15 colon 100% | SNB-75 CNS 97.6% | SNB-19 CNS 99% | U251 CNS 98.4% | PC-3 prostate 92.8% | SK-MEL-5 melanoma 110% | UACC-62 melanoma 99.9% | LOX IMVI melanoma 76.8% | SK-MEL-28 melanoma 105%

CCOc1ccc(/C=C/C(=O)c2ccccc2)cc1
inactive: DU-145 prostate 95.1% | K-562 leukemia 71.5% | MALME-3M melanoma 108% | MDA-MB-231 breast 114% | RXF 393 renal 53.4% | SF-268 CNS 85.6% | SF-295 CNS 111% | SF-539 CNS 105% | UACC-257 melanoma 97.7% | M14 melanoma 99.7% | HCT-15 colon 92.4% | HT29 colon 96.1% | SNB-19 CNS 92.2% | U251 CNS 86.7% | PC-3 prostate 73.7% | SK-MEL-5 melanoma 99.6% | UACC-62 melanoma 88.9% | SK-MEL-28 melanoma 100%

CC1(C)Nc2cccc3c(N=Nc4ccc(N=Nc5ccccc5)c5ccccc45)ccc(c23)N1
inactive: DU-145 prostate 120% | K-562 leukemia 123% | MALME-3M melanoma 132% | MDA-MB-231 breast 66.9% | RXF 393 renal 124% | SF-268 CNS 106% | SF-295 CNS 100% | SF-539 CNS 94.5% | UACC-257 melanoma 95.9% | M14 melanoma 91.6% | HCT-15 colon 77.5% | SNB-75 CNS 73% | SNB-19 CNS 124% | U251 CNS 110% | PC-3 prostate 89.6% | SK-MEL-5 melanoma 92.9% | UACC-62 melanoma 79.2% | LOX IMVI melanoma 77.6% | SK-MEL-28 melanoma 116%

CCOC(=O)/C(=C/c1ccc(OC)cc1)N(CC)CC
inactive: DU-145 prostate 102% | K-562 leukemia 102% | MALME-3M melanoma 108% | MDA-MB-231 breast 107% | RXF 393 renal 107% | SF-268 CNS 100% | SF-295 CNS 101% | SF-539 CNS 108% | UACC-257 melanoma 103% | M14 melanoma 107% | HCT-15 colon 112% | HT29 colon 109% | SNB-19 CNS 103% | U251 CNS 99.1% | PC-3 prostate 95.4% | SK-MEL-5 melanoma 99.7% | UACC-62 melanoma 102% | LOX IMVI melanoma 97.7% | SK-MEL-28 melanoma 112%

N#Cc1c(N)sc(=S)c2c1CCCC2
inactive: DU-145 prostate 113% | K-562 leukemia 113% | MALME-3M melanoma 119% | MDA-MB-231 breast 111% | RXF 393 renal 118% | SF-268 CNS 104% | SF-295 CNS 110% | SF-539 CNS 110% | UACC-257 melanoma 110% | M14 melanoma 116% | HCT-15 colon 104% | SNB-75 CNS 104% | SNB-19 CNS 105% | U251 CNS 107% | PC-3 prostate 100% | SK-MEL-5 melanoma 114% | UACC-62 melanoma 114% | LOX IMVI melanoma 99.4% | SK-MEL-28 melanoma 112%

O=c1cc2oc3cc(O)c(O)cc3c(-c3ccccc3O)c-2cc1O
inactive: DU-145 prostate 86% | K-562 leukemia 54.1% | MALME-3M melanoma 105% | MDA-MB-231 breast 81.9% | RXF 393 renal 60.1% | SF-295 CNS 101% | SF-539 CNS 52.3% | UACC-257 melanoma 130% | M14 melanoma 77.1% | HCT-15 colon 91.7% | SNB-75 CNS 62.9% | SNB-19 CNS 72.5% | U251 CNS 58.4% | PC-3 prostate 73.9% | SK-MEL-5 melanoma 74.2% | UACC-62 melanoma 80.5% | LOX IMVI melanoma 64.8% | SK-MEL-28 melanoma 81.6%
active: SF-268 CNS -1.76%

CCOC(=O)C(=O)C=P(c1ccccc1)(c1ccccc1)c1ccccc1
inactive: DU-145 prostate 103% | K-562 leukemia 107% | MALME-3M melanoma 102% | MDA-MB-231 breast 99.2% | RXF 393 renal 106% | SF-268 CNS 97.9% | SF-295 CNS 97.8% | SF-539 CNS 103% | UACC-257 melanoma 111% | M14 melanoma 109% | HCT-15 colon 102% | HT29 colon 106% | SNB-19 CNS 109% | U251 CNS 107% | PC-3 prostate 96.4% | SK-MEL-5 melanoma 102% | UACC-62 melanoma 107% | LOX IMVI melanoma 92.8% | SK-MEL-28 melanoma 110%
